Screens as filed in PubChem.
This is a sample that favours compounds with a hit; in the whole collection about 1.3% have one here.
RGS4 inhibitor: blocks human RGS4-accelerated GTP hydrolysis; P49798; Transcreener GDP fluorescence polarization, RGS4-accelerated GTP hydrolysis; Potency, µM (titrated, usually from 114 µM), hits mostly inhibitors; 0.039% of 390,000 active; AID 504845; also: nearly all actives have a fitted effect of over 75% in size
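MLSMR compounds (23 nl, pin-transferred) preincubated 10 min at room temperature with a 500nM (2x) first reagent, then RGS4 at 900nM (2x) plus Transcreener GDP mix added; fluorescence polarization (620/688 nm) read before and after 90 min at 30 °C.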
BRCA1 expr up: increases BRCA1 expression; MCF7-BRCA1-FFLuc reporter, luminescence, 48 h; response scale: scaled: vehicle 0%, 10 µM genistein 100%; Potency, µM (top dose mostly 46.1 µM), hits mostly activators; 1.1% of 380,000 active; also: nearly all actives have a fitted effect of over 80% in size
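Luminescence from a BRCA1-driven firefly luciferase in MCF7 cells was read after 48 h compound exposure at 37 C. Data normalized against DMSO and a 10microM genistein activation control, then curve-fitted across the titration.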
EPAC2 antagonist: blocks human EPAC2 exchange factor; EPAC2 GEF exchange of Rap1B-BODIPY-GDP, fluorescence; Potency, µM (titrated, usually from 114 µM), usual class: inhibitors; 0.18% of 360,000 active; AID 720708; also: nearly all actives have a fitted effect of over 45% in size
Target sequence (Q8WZA2 whole entry, looked up): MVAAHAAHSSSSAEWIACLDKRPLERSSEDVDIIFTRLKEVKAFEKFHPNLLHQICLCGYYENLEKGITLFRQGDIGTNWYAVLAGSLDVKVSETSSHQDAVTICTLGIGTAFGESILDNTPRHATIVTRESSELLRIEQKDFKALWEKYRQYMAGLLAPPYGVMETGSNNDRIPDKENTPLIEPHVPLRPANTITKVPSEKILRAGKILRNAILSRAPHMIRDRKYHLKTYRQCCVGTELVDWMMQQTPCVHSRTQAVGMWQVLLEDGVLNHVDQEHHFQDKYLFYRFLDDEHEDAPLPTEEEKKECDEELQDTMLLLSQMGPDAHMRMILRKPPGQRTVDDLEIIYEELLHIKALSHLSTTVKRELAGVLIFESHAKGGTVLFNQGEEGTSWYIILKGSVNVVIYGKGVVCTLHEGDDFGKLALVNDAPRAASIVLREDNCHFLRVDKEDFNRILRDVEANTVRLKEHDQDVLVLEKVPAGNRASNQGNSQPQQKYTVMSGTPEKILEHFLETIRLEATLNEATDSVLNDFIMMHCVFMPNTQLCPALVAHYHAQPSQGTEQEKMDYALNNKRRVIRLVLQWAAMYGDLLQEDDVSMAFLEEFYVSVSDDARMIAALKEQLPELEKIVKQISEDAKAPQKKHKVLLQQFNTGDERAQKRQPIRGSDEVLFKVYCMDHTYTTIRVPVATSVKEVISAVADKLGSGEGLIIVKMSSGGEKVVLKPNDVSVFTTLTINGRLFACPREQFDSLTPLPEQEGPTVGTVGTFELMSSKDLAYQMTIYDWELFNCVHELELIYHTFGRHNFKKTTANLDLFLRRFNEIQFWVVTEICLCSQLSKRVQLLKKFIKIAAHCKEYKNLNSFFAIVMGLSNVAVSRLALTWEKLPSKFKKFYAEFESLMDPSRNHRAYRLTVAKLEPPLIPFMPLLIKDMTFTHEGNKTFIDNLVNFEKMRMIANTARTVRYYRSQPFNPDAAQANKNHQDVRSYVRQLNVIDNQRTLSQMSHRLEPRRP
EPAC1 antag: EPAC1 (human) antagonism; O95398; EPAC1 GEF assay, Rap1b-BODIPY-GDP exchange fluorescence; Potency, µM (top dose mostly 115 µM), usual class: inhibitors; 0.14% of 360,000 active; AID 720709; also: nearly all actives have a fitted effect of over 50% in size
EPAC2 agonist: agonists of human EPAC2 (RAPGEF4) | Potency, µM (doses to about 154 µM), usual class: activators | EPAC2 activation, biochemical qHTS; response scale: 100% = 6.5 mM cAMP response | 0.079% of 360,000 active; also: nearly all actives have a fitted effect of over 50% in size
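Nucleotide exchange monitored as fluorescence drop when BODIPY-GDP leaves Rap1B. Reaction: 100 nM EPAC2, 250 nM RAP1B-BODIPY-GDP, 50 uM GDP, room temperature, kinetic read over 30 min. Activity expressed relative to 6.5 mM cAMP.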
EPAC1 agonist: activates human EPAC1 exchange factor; O95398; EPAC1 agonist qHTS, biochemical assay; response scale: 100% = response to 6.5 mM cAMP; Potency, µM (top dose mostly 154 µM), hits mostly activators; 0.073% of 360,000 active; AID 720707; also: nearly all actives have a fitted effect of over 60% in size
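Read-out is the fluorescence drop as BODIPY-GDP leaves Rap1B (480 nm excitation, 540 nm emission), recorded every 5 minutes over 30 minutes. Reactions held 100 nM EPAC1, 250 nM Rap1B–BODIPY-GDP and 50 uM GDP, with 6.5 mM cAMP setting full activation.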
Numbers stand for hits; – = inactive; ? = inconclusive; · = no result shown; [ ] = dose if it differs, or a comment. Calls follow the shape of the dose curve; as a rule, active = well fitted curve in the direction sought with a large enough effect; inconclusive = small, poorly fitted or top-dose-only effect, or another doubt; inactive = no such curve, though single readings can be large; an effect the other way counts as inactive or inconclusive.

SMILES	RGS4 inhibitor	BRCA1 expr up	EPAC2 antagonist	EPAC1 antag	EPAC2 agonist	EPAC1 agonist
COc1ccc(-c2coc3cc(O[C@@H]4O[C@H](CO)[C@@H](O)[C@H](O)[C@H]4O)ccc3c2=O)cc1	–	2.82µM	–	–	–	–
O=C(NC1=NCCS1)c1ccc(-c2ccc(Cl)cc2)o1	–	2.8µM	–	–	–	–
O=C(c1ccco1)N1CCN(C(=O)c2cnn3cccnc23)CC1	–	–	–	–	–	–
CN(Cc1ccc(F)cc1)C(=O)c1cccc(OCc2ccccc2)c1	–	–	50.1µM	–	–	–
Clc1ccccc1-c1cc2nc(NCCCn3ccnc3)ccn2n1	·	10µM	–	–	–	–
CN(C)c1ccc(/C=C/c2c[n+](C)cc3ccccc23)cc1	·	–	·	·	·	·
CN(C(=S)NC(=O)/C=C/c1ccc(F)cc1)C1CCCCC1	–	–	–	–	–	–
CN(C)C(=O)c1cc(C(=O)c2ccc(C(F)(F)F)cc2)c[nH]1	–	10µM	–	–	–	–
COc1ccc(C(=O)Oc2ccc(/C=N/Nc3ccc(Cl)c(C(=O)O)c3)cc2OC)cc1	–	–	20µM	–	–	–
CN(C)Cc1c(C(C)(C)O)[nH]c2ccc(C(F)(F)F)cc12	–	–	–	–	–	–
O=C(CCCOc1ccccc1)OCn1nnc2ccccc2c1=O	–	–	–	–	–	–
CC(=O)c1ccc(OCc2cc(C(=O)N(C)Cc3cc(C)no3)no2)cc1	–	–	–	–	–	–
CCC(=O)N1CCCC(C)(C(=O)Nc2ccc3scnc3c2)C1 (configuration not stated)	·	–	–	–	–	–
CCc1cccc(NC(=O)Nc2cccs2)c1	–	11µM	–	–	–	–
c1ccc(CSc2nc3ncccn3n2)cc1	–	2.51µM	–	–	–	–
CCOc1cc([N+](=O)[O-])cc(/C=N/NC(=O)c2c(-c3ccccc3)noc2C)c1O	–	–	–	–	–	–
COc1ccc(-c2coc3cc(O)ccc3c2=O)cc1OC	–	?	–	–	–	–
COc1ccccc1C(=O)NCCC(=O)NC1CCC(C)CC1 (configuration not stated)	–	8.91µM	–	–	–	–
CCOC(=O)Cc1nnc(NC(=O)CSc2ccc(Cl)cc2)s1	–	–	–	–	–	–
O=C(NC1CCN(Cc2nnnn2CCc2ccccc2)CC1)c1ccccc1F	–	–	–	–	–	–
Oc1ccc2ccccc2c1SSc1c(O)ccc2ccccc12	1.7µM	·	·	·	·	·
CC(C)(C)c1ccc(-c2nc(C#N)c(NCc3ccncc3)o2)cc1	–	11.2µM	–	–	–	–
COc1ccc2[nH]c(=O)c(-c3noc(-c4ccccc4)n3)cc2c1	?	5.6µM	–	–	–	–
COc1ccc(NC(=O)CSc2nc(C)cc(C)n2)cc1	–	–	–	–	–[15.6 µM]	–
O=C(OCc1ccccc1)c1ccc(-c2nnn(Cc3ccccc3F)n2)cc1	–	·	·	·	·	·
SMILES	RGS4 inhibitor	BRCA1 expr up	EPAC2 antagonist	EPAC1 antag	EPAC2 agonist	EPAC1 agonist
CCCC(=O)Nc1ccc2c(c1)c1ccccc1n2CC	–	–	–	–	–	–
CCOc1ccc(C2C(C(=O)c3ccco3)=C(O)C(=O)N2CCN2CCOCC2)cc1OCC (configuration not stated)	–	–	–	–	–	–
Oc1c(C=Nc2ccccc2)sc(=S)n1Cc1ccccc1	–	–	–	–	–	?
CC1CCCCC1NS(=O)(=O)CCNC(=O)c1ccc2c(c1)OCO2 (configuration not stated)	–	–	–	–	–	–
S=C(Nc1ccc(Br)cc1)Nc1ccc2c(c1)OCCO2	–	11µM	–	–	–	–
CCS(=O)(=O)c1ccc2oc(Nc3ccc(C(C)(C)C)cc3)nc2c1	–	–	–	–	–	–
COc1ccccc1C(=O)NCCC(=O)NC1CCCCC1C (configuration not stated)	–	–	–	–	–	–
Cc1ccc(C)c(NC(=O)CCNS(=O)(=O)c2ccc3[nH]c(=O)oc3c2)c1	–	–	–	–	–	–
CC(=O)Nc1sc2c(c1-c1nc3ccccc3s1)CCN(C(C)C)C2	–	–	–	–	63.1µM	–
CCOc1ncccc1C(=O)NCc1ccccc1F	–	–	–	–	–	–
COc1cc(/C=C2\COC/C(=C\c3ccc(O)c(OC)c3)C2=O)ccc1O	–	–	–	89.1µM	–	–
C[C@@](N)(C(=O)O)[C@@H]1C[C@@H]1C(=O)O	23.8µM	·	·	·	·	·
O=C(Nc1ccc(F)c(Cl)c1)N1CCCCCC1	–	8.91µM	–	–	–	–
Cn1c(N)c(C(C[N+](=O)[O-])c2c(F)cccc2Cl)c(=O)n(C)c1=O (configuration not stated)	–	–	–	–	–	–
CCN(CC)C(=S)SCC(=O)c1ccc(Br)cc1	–	12.6µM	–	–	–	–
COC(=O)[C@@H](Cc1c[nH]c2ccccc12)NC(=O)c1ccc2c(c1)OCO2	–	3.55µM	–	–	–	–
O=C1C(Cl)=C(NCC2CCCO2)C(=O)N1CCc1ccccc1 (configuration not stated)	–	7.9µM	–	–	–	–
CN(C(=O)c1ccccc1Cl)C1CCCCC1	–	–	–	–	–	–
O=[N+]([O-])/C=C/c1cn(Cc2ccc(Cl)cc2)c2ccccc12	–	–	–	–	100µM	?
O=C1c2cccc3c(O)ccc(c23)C(=O)N1Cc1ccco1	–	–	–	–	100µM	56.2µM
O=[N+]([O-])c1cc(/C=N/N2CCCCC2)ccc1Cl	–	11.2µM	–	–	–	–
COc1ccc2[nH]c(-c3ccccc3)c(CCNC(C)=O)c2c1	–	·	·	·	·	·
CCN(C(=O)CN1C(=O)NC2(CCCC2)C1=O)c1nc2c(C)cccc2s1	·	–	–	–	–	–
O=S1(=O)N=C(N=Nc2c(O)[nH]c3ccccc23)c2ccccc21	–	–	–	–	–	–
O=C(Nc1ccc(Cl)cc1Cl)C1=Cc2ccccc2OC1	–	10µM	–	–	–	–
SMILES	RGS4 inhibitor	BRCA1 expr up	EPAC2 antagonist	EPAC1 antag	EPAC2 agonist	EPAC1 agonist
C=CCNC(=S)NNC(=O)COc1ccc2cc(Br)ccc2c1	–	10µM	–	–	–	–
O=C(NC1CCCCCCC1)c1ccc(F)cc1	–	2.82µM	–	–	–	–
COc1cc(Cl)ccc1OCc1cc(C(=O)N(C)Cc2nnc(C)o2)no1	–	–	–	–	–	–
O=C(Cn1cnc2ccccc2c1=O)NCCC(=O)Nc1ccc2c(c1)OCCO2	–	–	–	–	–	–
Clc1cccc2sc(N3CCCC3)nc12	–	?	–	?	–	–
COc1ccccc1C(=O)NCC(=O)N1CCN(c2ncccn2)CC1	–	–	–	–	–	–
CCOC(=O)c1oc2nc3c(cc2c1N)COC(C)(C)C3	–	7.94µM	–	–	–	–
CN(CCCN1CCOCC1)C(=O)c1cc(COc2ccc(F)cc2F)on1	–	–	–	–	–	–
CC1CCN(C(=O)CSCc2ccc(Cl)cc2)CC1	–	2.82µM	–	–	–	–
